Bioassay records from PubChem BioAssay.
aSyn UTR act = Activators via SNCA 5'UTR binding, MLPCN; 7.1% of 300,000 active; activity score, % (tested at 7.5 µM), hits read low; AID 1814, 2009; alpha-synuclein 5'UTR reporter, activators screen; in the data active = activity score below about -60%
Each line names hits and unclear results; the compound was inactive in the other large screens. The list is a sample of the results.

CC(Oc1ccc(Br)cc1Cl)C(=O)Nc1ccncc1 (stereo not drawn)	aSyn UTR act -83.9
O=C(COC(=O)c1c(F)cccc1Cl)NC1CCCC1	aSyn UTR act -78
Cc1ccc(C(=O)c2oc3ccccc3c2N)cc1	aSyn UTR act -66.0
Cc1nc2ccc(Cl)cc2nc(C)/c1=N\O	aSyn UTR act -219
COc1ccc(C(=O)Nc2ccc3ccccc3n2)cc1OC	aSyn UTR act -139
CCCCSc1ccc2nc(-c3ccc(C#N)cc3)cn2c1	aSyn UTR act -128
Cn1nc(C(F)(F)F)cc1-c1ccc(S(N)(=O)=O)s1	aSyn UTR act -123
Cn1c(NC(=O)/C=C/c2c(F)cccc2Cl)cc(=O)n(C)c1=O	aSyn UTR act -172
O=C(COc1ccccc1)Nc1ccccc1F	aSyn UTR act -139.5
Cn1c(=O)c2nc(-c3ccc(Cl)cc3Cl)oc2c2ccccc21	aSyn UTR act -72.2
Fc1cccc(Cl)c1Cc1noc(/C=C/c2ccccc2)n1	aSyn UTR act -209
COc1cccc(N2CCN(C(=O)c3ccc(CS(=O)c4ccc(C)cc4)o3)CC2)c1 (stereo not drawn)	none
N#CC1=C(SCC(=O)Nc2ccccc2)NC(=O)CC1c1ccco1 (stereo not drawn)	aSyn UTR act -141
Cc1ccc(C2C=NN(c3ccccc3)C2=O)cc1 (stereo not drawn)	aSyn UTR act -64.4
Cc1ccc(OCC(=O)Nc2ccc3c(c2)OCO3)c(C)c1	aSyn UTR act -175
Cc1ccc(Cl)c(OCC(=O)Nc2ccc3c(c2)OCCO3)c1	aSyn UTR act -146
CCOC(=O)c1c(C)c(C(=O)NCCc2ccccc2)c(C)n1C	aSyn UTR act -80
CCOC(=O)C1CCCCN1C(=O)CCc1c(C)nc2ncnn2c1C (stereo not drawn)	none
COc1ccc(OC)c(N/C=C/C(=O)c2ccccc2)c1	none
O=C(NC1CCCCCCC1)c1c(O)c2ccccc2[nH]c1=O	aSyn UTR act -99.4
COCCCNC(=O)/C=C/c1ccc(Cl)cc1Cl	aSyn UTR act -85
COCCn1c(SCc2nc3ccccc3s2)nc2ccccc21	aSyn UTR act -144.1
O=C(CCN1C(=O)/C(=C/c2ccccc2Cl)SC1=S)N1CCCC1	aSyn UTR act -115.4
COc1cc2nc(Nc3cccc(F)c3)nc(N)c2cc1OC	aSyn UTR act -93
Cn1ncc([N+](=O)[O-])c1C(=O)Nc1ccc(C2CCCCC2)cc1	aSyn UTR act -136
Nc1ccc2oc(-c3ccccc3Cl)nc2c1	none
CC1CCCN(C(=O)c2ccc(-c3ccccc3Cl)o2)C1 (stereo not drawn)	aSyn UTR act -136
CCN(CC)C(=O)CSC(=Nc1ccccc1F)NC#N	aSyn UTR act -108.7
COc1ccc2c(c1)C(=NO)c1cc(OC)ccc1-2	aSyn UTR act -82.6
O=c1cnc2ccccc2n1Cc1ccc(Br)cc1	aSyn UTR act -65.0
CCc1ccc(NC(=O)C2C3/C=C\CCCCC32)cc1 (stereo not drawn)	aSyn UTR act -164.6
COc1ccc(-c2cn(Cc3ccc(C(=O)c4ccccc4)cc3)nn2)cc1	aSyn UTR act -161
O=C(Nc1nnc(SCc2ccccc2)s1)c1cccs1	aSyn UTR act -67
CCCCOc1ccc(-c2ncc(C(=O)O)c(C)n2)cc1	aSyn UTR act -123
CC(=C/c1ccccc1)/C=N/n1cnnc1	none
CCCc1cc(C(=O)NCCc2ccccc2)no1	aSyn UTR act -91.2
COc1ccc2[nH]c3c(=O)n4c(nc3c2c1)SCCC4	aSyn UTR act -92
O=C(Nc1ccccc1F)C(=O)Nc1cccc2ccccc12	aSyn UTR act -118.9
C=CCNC(=S)NNC(=O)COc1ccc2cc(Br)ccc2c1	aSyn UTR act -156.9
c1csc(-c2cnc3ccccc3n2)c1	aSyn UTR act -108
S=C(Nc1ccc(Cl)cc1Cl)NC1CCCCC1	aSyn UTR act -127
N/C(=N\OC(=O)Cc1ccc(Cl)cc1)c1ccccn1	aSyn UTR act -154
COC(=O)c1sccc1NC(=O)c1csc(C)c1	aSyn UTR act -80
c1ccc(SCc2cc(-c3ccccc3)no2)cc1	aSyn UTR act -143
CCCOc1cccc(-c2nc3ccccc3c(=O)o2)c1	aSyn UTR act -95
C=CCc1c(C)nc2c(-c3ccccc3)cnn2c1N1CCOCC1	aSyn UTR act -175.0
O=C(c1ccc(-c2nnc(-c3ccccc3)o2)cc1)N1CCCCCC1	aSyn UTR act -67.7
Cc1nn(C)c(C)c1CNC(=O)Nc1cccc(Cl)c1	aSyn UTR act -105.5
COc1ccc(-c2cc(C(=O)NCc3cccnc3)no2)cc1	aSyn UTR act -117
O=[N+]([O-])c1ccc(N2CCN(c3ccccc3F)CC2)nc1	aSyn UTR act -66
Cc1cccc(-c2nc(C#N)c(N3CCCCCC3)o2)c1	aSyn UTR act -68
COC(=O)c1ccc(NC(=O)c2nc(S(=O)(=O)Cc3cccc(C)c3)ncc2Cl)cc1	none
Cc1c(C)c2ccc(OCC(=O)Nc3cccnc3)c(C)c2oc1=O	aSyn UTR act -137
Cc1cc(N/N=C/c2ccc(O)cc2O)nc(-c2ccccc2O)n1	none
O=C(Nc1nc(-c2ccccn2)cs1)C1CC1	aSyn UTR act -110.7
Nc1nc(SCC(=O)Nc2ccc(OCc3ccccc3)cc2)n[nH]1	aSyn UTR act -84
COc1cccc(C(=O)Oc2ccccc2/C=C\C(=O)c2cc3ccccc3o2)c1	aSyn UTR act -191.9
CCc1ccc(C(=O)COC(=O)c2cccs2)cc1	aSyn UTR act -139
CN(C)/C=N/c1sc2c(c1C#N)CCCCC2	aSyn UTR act -124
Cc1ccc(NC(=S)NC2CCCC2)cc1C	aSyn UTR act -128
Cc1nc2sc(C(=O)Nc3ccccc3)c(N)c2c(C)c1[N+](=O)[O-]	aSyn UTR act -79
O=C(Nc1cccs1)Nc1ccccc1Br	aSyn UTR act -89
Cc1cccc(/C=C/C(=O)c2ccc(N3CCOCC3)cc2)c1	aSyn UTR act -114.3
O=C(NC1CCCCC1)c1ccc2c(c1)OCO2	aSyn UTR act -93
COc1cc(CNc2ccc3[nH]c(=O)[nH]c3c2)ccc1OCc1ccc(Cl)cc1	aSyn UTR act -171.0
O=C(NC1CCCCC1)Sc1ccc(Cl)cc1	aSyn UTR act -72
Cc1cccc(N(C)S(=O)(=O)c2ccc(-c3cc(C)no3)s2)c1	none
Cc1ccc(OCCOc2ccc(Br)cc2)c([N+](=O)[O-])n1	aSyn UTR act -182
COC(=O)[C@@H]1CCCN1C(=O)CCc1nnc(CCC2CCCCC2)o1	aSyn UTR act -115.6
CC(C)c1ccc(OCC(=O)N2CCCCCC2)c(Br)c1	aSyn UTR act -132.0
Cc1ccnc(NCc2cc(C)ccc2O)c1	aSyn UTR act -69.1
Cc1c(NC(=O)c2ccc3nsnc3c2)cccc1[N+](=O)[O-]	aSyn UTR act -68
Cc1cc(=O)c2cc3nc(-c4cccnc4)oc3c(Br)c2o1	aSyn UTR act -67
CCc1nonc1NC(=O)c1oc2cc(Br)ccc2c1C	aSyn UTR act -113
CCOC(=O)c1sc(NC(=O)Nc2ccccc2F)nc1C	none
O=C(N/N=C/c1ccc(Br)cc1)c1ccc(F)cc1	aSyn UTR act -78
COc1ccc(/C=C/C(=O)c2c(O)cc(C)oc2=O)c(OC)c1	aSyn UTR act -230
COC(=O)CCC(=O)c1oc2ccc(Br)cc2c1N	aSyn UTR act -82.7
O=C(/C=C/Sc1ccc(C(F)(F)F)cn1)c1ccccc1	aSyn UTR act -72
O=C(Nc1ccc2c(c1)OCO2)c1cc(-c2ccc(O)cc2)on1	aSyn UTR act -158
